The text below walks through data of ChEMBL document CHEMBL1157539, “Thousands of chemical starting points for antimalarial lead identification” (Nature, 2010).

Assay [1] has as its system Plasmodium falciparum. The assay can be described thus: GSK_TCMDC: Inhibition of Plasmodium falciparum 3D7 in whole red blood cells, using parasite LDH activity as an index of growth. Test compounds present at 2uM. It counts as functional.
Assay [2] deals with Plasmodium falciparum. Put plainly: GSK_TCMDC: Inhibition of Plasmodium falciparum Dd2 in whole red blood cells, using parasite LDH activity as an index of growth. Test compounds present at 2uM. It is filed as functional.

Each structure is given as a SMILES string. “And” between values parts separate entries of the source, which are not always exact repeats. Identical values can stand only once.

In the case of `Cc1nc(C)c(-c2ccc(S(=O)(=O)c3ccc(Cl)cc3)cc2)c(O)c1Br`, the Inhibition in the assay with Plasmodium falciparum [1] and in the assay on Plasmodium falciparum [2] was 97% in each case.

For the compound `COc1ccc(Cc2c(Cl)nc3nc(N)nc(N)c3c2C)cc1`, the Inhibition is given as 94% with Plasmodium falciparum [1] and 3% with Plasmodium falciparum [2].

`Cc1ccc(Cc2cccc3nc(N)nc(N)c23)cc1`: the Inhibition in the assay with Plasmodium falciparum [1] is given as 92%; in the assay with Plasmodium falciparum [2] it was 0%.

Turning to `CC1CCN(Cc2c(O)ccc3c(CN4CCC(C)CC4)c(O)ccc23)CC1.Cl`, the Inhibition in the assay with Plasmodium falciparum [1] came to 100%; in the assay with Plasmodium falciparum [2], 86%.

Consider `CCCCCCCN(Cc1ccc(OC(C)(C)C(=O)OCC)cc1)C(=O)Nc1ccc(Cl)cc1OCC`, for which the Inhibition in the assay with Plasmodium falciparum [1] stood at 95%; in the assay on Plasmodium falciparum [2] it was 89%.

In the assay on Plasmodium falciparum [1], `Cc1ccc(Cn2ccc3c4c(N)nc(N)nc4ccc32)cc1` returned an Inhibition of 99%.

The compound `CCc1cc2c3c(N)nc(N)nc3ccc2n1C(C)(C)C` displayed an Inhibition in the assay on Plasmodium falciparum [1] of 99%.

In the case of `COc1cc(Cc2cnc(N)nc2N)cc(OCCCCCCN)c1OC.Cl`, the figures for the Inhibition in the assay with Plasmodium falciparum [1] and with Plasmodium falciparum [2] were 96% and 0%, respectively.

In the assay on Plasmodium falciparum [1], `Cc1cccc(Cn2ccc3c(N)nc(N)nc32)c1` returned an Inhibition of 82%.

In the case of `CC(C)c1ccc(Cn2cc(-c3ccncc3)c3cc(OCc4ccccc4)ccc32)cc1.Cl`, the Inhibition came out at 99% in the assay with Plasmodium falciparum [1] and 88% with Plasmodium falciparum [2].

Regarding `Nc1nc(N)c2c(ccc3c2ccn3Cc2cccc(F)c2)n1`, the Inhibition in the assay on Plasmodium falciparum [1] is 100%; in the assay with Plasmodium falciparum [2], 99%.

Consider `COc1ccc(C2c3ccccc3-c3nc(N)nc(N)c3C2C)cc1` (configuration not stated), for which the Inhibition worked out at 97% in the assay on Plasmodium falciparum [1] and 0% in the assay with Plasmodium falciparum [2].

With `Cc1ccccc1Cn1ccc2c3c(N)nc(N)nc3ccc21`, in the assay on Plasmodium falciparum [1], the Inhibition was 100%.

Turning to `Cc1[nH]c(C)c(-c2ccc(Oc3ccc(C(F)(F)F)cc3)cc2)c(=O)c1Br`, the Inhibition with Plasmodium falciparum [1] and in the assay with Plasmodium falciparum [2] was 97% throughout.

For `CC(=NNC(S)=NCc1ccco1)c1ccccn1`, the results for the Inhibition with Plasmodium falciparum [1] and with Plasmodium falciparum [2] were 99% and 100%, respectively.

Turning to `COc1cc(Cc2cnc(N)nc2N)cc(OCCCC(=O)O)c1OC`, the figures for the Inhibition in the assay with Plasmodium falciparum [1] and in the assay on Plasmodium falciparum [2] were 84% and 0%, respectively.

Turning to `CCC1=C(CC2NCCc3cc(OC)c(OC)cc32)CC2c3cc(OC)c(OC)cc3CCN2C1` (configuration not stated) [DIHYDROEMETINE], the Inhibition in the assay with Plasmodium falciparum [1] and in the assay on Plasmodium falciparum [2] was 100% throughout.

Turning to `CCCCNCCOc1ccc(-c2nc(-c3ccccc3)c(-c3ccccc3)[nH]2)cc1`, the Inhibition is listed as 100% with Plasmodium falciparum [1] and 34% with Plasmodium falciparum [2].

Consider `COc1cccc(Cn2ccc3c4c(N)nc(N)nc4ccc32)c1`, for which the Inhibition in the assay on Plasmodium falciparum [1] is 99%; in the assay with Plasmodium falciparum [2], 96%.

For `Nc1ncc(-c2ccc(Br)cc2)c(N)n1`, the figures for the Inhibition in the assay with Plasmodium falciparum [1] and in the assay on Plasmodium falciparum [2] were 89% and 0%, respectively.

As to `COc1cc(Cc2cnc(N)nc2N)cc(OCCCCCCC(=O)O)c1OC`, the Inhibition came out at 90% with Plasmodium falciparum [1] and 2% in the assay with Plasmodium falciparum [2].

On to `CC1CNC(c2ccc(NC(=O)Nc3ccc(C4=NC(C)CN4)cc3)cc2)=N1.Cl` (configuration not stated), for which the Inhibition in the assay with Plasmodium falciparum [1] is given as 85%; with Plasmodium falciparum [2] it was 67%.

`O=C(Nc1cccc(-c2cccc(-c3nc4ccccc4[nH]3)c2)c1)NC1CC1c1ccccc1` (configuration not stated): the Inhibition is 90% and 87% with Plasmodium falciparum [1]; 22% and 27% in the assay on Plasmodium falciparum [2].

Turning to `CC(=O)Nc1ccc(OCCCCCOc2ccc(NC(C)=O)cc2Cl)c(Cl)c1`, the Inhibition is 93% with Plasmodium falciparum [1] and 0% in the assay with Plasmodium falciparum [2].

With `Cc1nc(C)c(-c2ccc(Oc3ccc(Cl)cc3)cc2)c(O)c1I`, the Inhibition amounted to 88% in the assay on Plasmodium falciparum [1] and 49% in the assay on Plasmodium falciparum [2].

For the compound `Cc1nc(C)c(-c2ccc(Sc3ccc(Cl)cc3)cc2)c(O)c1Br`, the Inhibition was 98% with Plasmodium falciparum [1] and 97% in the assay on Plasmodium falciparum [2].

Turning to `CCOc1ccc(CNCCCCCCNCc2ccc(OCC)c3ccccc23)c2ccccc12.CS(=O)(=O)O`, the figures for the Inhibition in the assay on Plasmodium falciparum [1] and in the assay on Plasmodium falciparum [2] were 100% and 75%, respectively.

In the case of `COc1cc(CCNC(=O)Cc2ccc3ccccc3c2)ccc1OCc1ccccc1`, the Inhibition with Plasmodium falciparum [1] is 93%; in the assay on Plasmodium falciparum [2], 61%.

As for `Cc1nc(C)c(-c2ccc(Oc3cccc(OC(F)(F)F)c3)cc2)c(O)c1Br`, the figures for the Inhibition in the assay with Plasmodium falciparum [1] and with Plasmodium falciparum [2] were 100% and 96%, respectively.

Consider `Cc1nc(NCc2ccccc2)cc(Nc2cc(NCc3ccccc3)nc(C)n2)n1`, for which the Inhibition in the assay on Plasmodium falciparum [1] turned out to be 90%; in the assay on Plasmodium falciparum [2] it was 32%.

As to `COc1ccc(Cc2cnc(N)nc2N)cc1OCCCOc1ccccc1`, the Inhibition in the assay with Plasmodium falciparum [1] amounted to 91%; in the assay on Plasmodium falciparum [2] it was 4%.

Turning to `Nc1nc(N)c2c(ccc3c2ccn3Cc2ccc(Br)cc2)n1`, the Inhibition with Plasmodium falciparum [1] came out at 100%; with Plasmodium falciparum [2], 98%.

On to `Cl.Oc1cc2ccccc2cc1CNC1CCCCC1`, for which the Inhibition worked out at 98% in the assay on Plasmodium falciparum [1] and 89% in the assay with Plasmodium falciparum [2].

`CN(Cc1cnc2nc(N)nc(N)c2n1)c1ccc(C(=O)N[C@@H](CCC(=O)O)C(=O)O)cc1` [METHOTREXATE]: the Inhibition is 91% and 92% in the assay on Plasmodium falciparum [1]; 44% and 66% with Plasmodium falciparum [2].

Take `CCCCc1nc2nc(N)nc(N)c2cc1CCC`: the Inhibition in the assay on Plasmodium falciparum [1] worked out at 97%; with Plasmodium falciparum [2], 0%.

In the case of `COc1ccc2c(CNCCCCCCNCc3c(OC)ccc4cc(OC)ccc34)c(OC)ccc2c1.CS(=O)(=O)O`, the Inhibition amounted to 100% in the assay with Plasmodium falciparum [1] and 79% with Plasmodium falciparum [2].

With `Cl.N=C(N)c1ccc(OCCCCCOc2ccc(C(=N)N)cc2)cc1` [PENTAMIDINE HYDROCHLORIDE], the Inhibition in the assay with Plasmodium falciparum [1] is 99%; in the assay on Plasmodium falciparum [2] it was 98%.

Consider `O=c1c2ccc(Sc3ccccn3)cc2n(-c2ccccc2)c2cc(Sc3ccccn3)ccc12`, for which the Inhibition in the assay on Plasmodium falciparum [1] is given as 89%; with Plasmodium falciparum [2], 70%.

For `N=C(N)NC(=O)Nc1cc(F)c(Cl)c(Cl)c1`, the Inhibition with Plasmodium falciparum [1] and in the assay with Plasmodium falciparum [2] was 100% each time.

On to `CCN(CC)CCCC(C)Nc1ccnc2cc(C#N)ccc12` (configuration not stated), for which the Inhibition in the assay with Plasmodium falciparum [1] stood at 100%; with Plasmodium falciparum [2] it was 80%.

On to `Cl.c1ccc2c(c1)cc(CNCCCN1CCN(CCCNCc3cc4ccccc4c4ccccc34)CC1)c1ccccc12`, for which the Inhibition in the assay on Plasmodium falciparum [1] was determined as 100%; in the assay with Plasmodium falciparum [2], 98%.

On to `CCCc1cc(Cc2cnc(N)nc2N)c2cccnc2c1OC`, for which the Inhibition is given as 98% with Plasmodium falciparum [1] and 3% in the assay with Plasmodium falciparum [2].

As to `COc1cc(Cc2cnc(N)nc2N)cc(OCCCCNS(=O)(=O)C(F)(F)F)c1OC`, the values for the Inhibition with Plasmodium falciparum [1] and with Plasmodium falciparum [2] were 84% and 0%, respectively.
